From PubChem BioAssay
This is a sample that favours compounds with a hit; in the whole collection about 2.1% have one here.
GALR2 ag: GALR2 (human) receptor agonism. O43603. GALR2-expressing cells, agonist activation read-out. activation, % (no concentration beside the values). 0.48% of 140,000 active. AID 803; in the data active means activation above about 5%, passing the limit was not always enough;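 further: 0% = vehicle buffer wells and 100% = reference agonist at full effect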
S1P2 agonist: agonists of human S1P2 receptor | O95136 | S1P2-expressing cell line, agonist reporter read-out | activation, % at 4.5 µM | 0.46% of 97,000 active | AID 729; in the data active means activation above about 16%;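 further: 0% = vehicle low control and 100% = maximal reference agonist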
Target sequence (O95136 whole entry, looked up): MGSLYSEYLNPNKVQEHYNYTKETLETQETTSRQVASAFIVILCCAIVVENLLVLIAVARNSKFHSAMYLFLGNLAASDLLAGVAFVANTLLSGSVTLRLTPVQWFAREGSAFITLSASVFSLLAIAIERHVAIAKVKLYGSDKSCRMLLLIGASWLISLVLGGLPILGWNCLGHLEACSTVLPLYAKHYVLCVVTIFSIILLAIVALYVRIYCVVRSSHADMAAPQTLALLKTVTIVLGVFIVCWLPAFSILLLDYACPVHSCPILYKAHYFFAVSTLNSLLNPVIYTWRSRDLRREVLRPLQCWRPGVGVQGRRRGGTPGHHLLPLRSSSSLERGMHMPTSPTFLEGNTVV
S1P2 antag: blocks the human S1P2 receptor; O95136; cell-based S1P2 antagonist assay, inhibition at 5 uM; inhibition, % at 5 µM; 0.21% of 97,000 active; in the data active means inhibition above about 45%;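 further: CRE beta-lactamase reporter cells expressing human S1P2 stimulated with S1P; 0% = agonist at EC80 alone and 100% = agonist plus reference antagonist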
DAT uptake mod: changed human dopamine transporter uptake under cocaine IC80 | Q01959 | 1.3% of 110,000 active | LLC-PK1 hDAT cells, [14C]-dopamine uptake with cocaine IC80; actives deviate in either direction | B-score at 10 µM | AID 449768;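 active means Z score or B-score, a plate-position-corrected score, falls beyond the plate's 99.7% confidence bounds, in either direction; inactive means both scores lie inside the 99.7% bounds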;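 further: scored against the spread of the other compound wells on the same plate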
GALR2 antag: GALR2 (human) receptor antagonism | O43603 | GALR2-expressing cells, antagonist mode | inhibition, % at 4 µM | 0.39% of 140,000 active | AID 828; in the data active means inhibition above about 27%;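 further: cells stimulated with galanin 1-16 at roughly its EC80; 0% = agonist challenge control and 100% = basal control without agonist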
An asterisk follows results filed as active; nt = not tested or not shown.

SMILES	GALR2 ag	S1P2 agonist	S1P2 antag	DAT uptake mod	GALR2 antag
O=C(CCC(=O)N1CCc2ccccc21)Nc1ccccc1	-2.1	57.6*	9.8	-0.296	6.4
Cc1ccc(S(=O)(=O)N/N=C/c2c(C)nn(-c3ccccc3)c2C)cc1	-4.2	-3.4	-6.1	2.52*	0.3
COCCNC(=O)c1c(CSc2ccccc2)noc1C(=O)NCc1ccccc1	nt	nt	nt	0.463	nt
CCN(CC)c1nc(C#N)cc(-c2ccc(OC)cc2)n1	0.8	19.2*	-21.7	-1.87	-9.0
CC1=Nn2c(nnc2-c2cccs2)SC1	-0.8	-0.1	-1.4	-3.35*	-1.1
COc1ccccc1NC(=O)COc1ccccc1	-0.8	-3.9	13.7	-0.216	4.1
Cc1ccc(NCc2nnc(SCCN3CCCCC3)n2CC2CCCO2)cc1Cl (configuration not stated)	-1.4	-3.5	20.0	2.41*	0.9
COc1cc(/C=C/C(=O)Nc2nc3ccc(S(=O)(=O)N(C)C)cc3s2)cc(OC)c1OC	2.0	nt	nt	nt	11.4
O=C(O)/C(=C/c1ccco1)NC(=O)c1ccccc1	0.1	nt	nt	nt	0.8
O=C(Nc1ccccc1N1CCN(c2ccc(F)cc2)CC1)c1ccccc1	-0.3	-3.1	-9.6	-1.7	4.6
Cc1ccc(C2/C(=C(\O)c3ccc4c(c3)OCCO4)C(=O)C(=O)N2CCCN(C)C)o1 (configuration not stated)	-2.8	-6.2	11.2	-0.61	-4.6
CCOC(=O)c1cc2ccc(OC)c(OC)c2c(=O)s1	-1.5	109.2*	-17.3	0.0303	-9.5
Cc1onc(-c2ccccc2Cl)c1C(=O)Nc1nnc(-c2ccc(F)cc2)s1	-1.7	-6.7	2.3	2.72*	-1.1
O=C(CSc1nnc(-c2ccccc2Br)o1)N1CCc2ccccc2C1	-0.9	nt	nt	2.88*	9.6
O=C(Cc1ccccc1)Nc1nc(-c2cccs2)cs1	-2.9	-11.0	-0.1	-0.634	-0.2
COC(=O)[C@@]1(Cc2ccc(OC)cc2)[C@H]2c3cc(C(=O)N(C)C)n(CCc4ccc(OC)c(Br)c4)c3C[C@H]2CN1C(=O)c1ccccc1	0.1	nt	nt	nt	-11.3
Cc1ccccc1NC(=O)CSc1nnc(-c2ccoc2C)n1CCc1ccccc1	-0.4	-8.9	26.2	-0.31	-3.5
Nc1nc(Nc2ccccc2)nc2c1ncn2[C@@H]1O[C@H](CO)[C@@H](O)[C@H]1O	nt	nt	nt	0.469	nt
O=C(NCc1ccccc1)c1onc(CSc2ccc(Cl)cc2)c1C(=O)NCc1ccccc1	nt	nt	nt	0.867	nt
CCOC(=O)c1c2n(c3c(NCc4ccccc4)ncnc13)CCCC2	0.1	0.5	-6.6	2.26*	-7.3
Cn1c(=O)c2cc(NC(=O)c3ccccc3Cl)c(=O)oc2n(C)c1=O	-0.5	nt	nt	-1.58	8.5
COc1ccc(CC(=O)Nc2cccc(-c3nnc(-c4cccc(C)c4)o3)c2)cc1OC	-0.5	nt	nt	3.08*	27.7*
CCCCNC(=O)c1onc(CCl)c1C(=O)OC	-1.0	-9.9	4.0	0.795	5.5
c1csc(C2=Nn3c(nnc3-c3ccncc3)SC2)c1	-2.1	-9.6	49.0*	-0.0281	18.2
COc1ccc(-c2cc(C#N)nc(Oc3ccc(Cl)cc3)n2)cc1	0.7	nt	nt	nt	-23.0
SMILES	GALR2 ag	S1P2 agonist	S1P2 antag	DAT uptake mod	GALR2 antag
COCCNC(=O)CSc1nc2cc(OC)c(OC)cc2c(=O)n1Cc1ccco1	0.0	1.0	-11.4	0.217	-6.2
CCN(CC)c1ncnc2c1ncn2Cc1c(Cl)cccc1Cl	1.1	18.6*	-74.7	-1.11	-1.9
COc1ccccc1N(CC(=O)NC1CCCCC1)C(=O)CCC(=O)Nc1ccccn1	-1.1	-0.7	-1.4	0.0497	1.1
C=CCO/N=C(/C)c1c(O)c(CC)c(-c2ccccc2)n(-c2ccccc2)c1=O	-2.1	-1.7	-7.3	2.9*	5.9
CCOC(=O)N1CCN(S(=O)(=O)c2cc(Cl)c(OC)cc2Cl)CC1	-1.1	-5.6	0.2	1.65*	5.3
COc1ccc2[nH]c(C)c(C(=O)CN3CCOCC3)c2c1	-1.2	-1.9	15.8	-2.97*	-9.4
O=C(CSc1nnc2ccccn12)Nc1cccc(-c2nc3ccccc3s2)c1	5.7*	nt	nt	nt	9.6
CCCCOC(=O)C(C#N)c1nc2ccccc2nc1N1CCOCC1 (configuration not stated)	-1.6	-3.2	-11.1	-0.146	4.1
COc1ccc(Nc2ccnc(Nc3ccc(OC)cc3)n2)cc1	-0.9	nt	nt	nt	6.5
